Laboratory results reported in the supplement of paper PMC6089552.
In all, about 3,200 compounds went through this assay and about 300 (9.4%) showed activity. Shown is part of a subset that was picked to be rich in actives.

Test system: A673/TR/shEF
Experiment: cell viability (LOESS-normalised, relative to median of negative controls) (log2 ratio); higher = more viable cells (less compound effect), active = hit call of the paper (over 3 MAD below the median)
Conditions: treatment time: 72 h
Method in brief: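 A673/TR/shEF Ewing sarcoma cells (1,500 per well, 384-well plates) were grown with or without doxycycline to induce EWS-FLI1 shRNA knockdown, starting 24 h before compounds. Library compounds at two or more concentrations, with DMSO controls, were added for three days. Cell viability was read by CellTiter-Glo luminescence on an Envision reader, then LOESS-corrected per plate, divided by the median of negative controls and log2-transformed. Hits were wells at least three median absolute deviations from the median of all screened wells.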

[1] = 0.25 µM, library screen: screen2, EWS-FLI1 expression: high (no doxycycline)
[2] = 0.25 µM, library screen: screen2, EWS-FLI1 expression: low (doxycycline-induced shRNA knockdown)
[3] = 2.5 µM, library screen: screen2, EWS-FLI1 expression: high (no doxycycline)
[4] = 2.5 µM, library screen: screen2, EWS-FLI1 expression: low (doxycycline-induced shRNA knockdown)
[5] = 0.25 µM, library screen: screen1, EWS-FLI1 expression: high (no doxycycline)
[6] = 0.25 µM, library screen: screen1, EWS-FLI1 expression: low (doxycycline-induced shRNA knockdown)
[7] = 2.5 µM, library screen: screen1, EWS-FLI1 expression: high (no doxycycline)
[8] = 2.5 µM, library screen: screen1, EWS-FLI1 expression: low (doxycycline-induced shRNA knockdown)
[9] = 0.025 µM, library screen: screen2, EWS-FLI1 expression: high (no doxycycline)
[10] = 0.025 µM, library screen: screen2, EWS-FLI1 expression: low (doxycycline-induced shRNA knockdown)
[11] = 25 µM, library screen: screen2, EWS-FLI1 expression: high (no doxycycline)
[12] = 25 µM, library screen: screen2, EWS-FLI1 expression: low (doxycycline-induced shRNA knockdown)
[13] = 0.103 µM, library screen: screen3, EWS-FLI1 expression: high (no doxycycline)
[14] = 0.103 µM, library screen: screen3, EWS-FLI1 expression: low (doxycycline-induced shRNA knockdown)
[15] = 0.308 µM, library screen: screen3, EWS-FLI1 expression: high (no doxycycline)
[16] = 0.308 µM, library screen: screen3, EWS-FLI1 expression: low (doxycycline-induced shRNA knockdown)
[17] = 0.926 µM, library screen: screen3, EWS-FLI1 expression: high (no doxycycline)
[18] = 0.926 µM, library screen: screen3, EWS-FLI1 expression: low (doxycycline-induced shRNA knockdown)
[19] = 2.8 µM, library screen: screen3, EWS-FLI1 expression: high (no doxycycline)
[20] = 2.8 µM, library screen: screen3, EWS-FLI1 expression: low (doxycycline-induced shRNA knockdown)
[21] = 8.3 µM, library screen: screen3, EWS-FLI1 expression: high (no doxycycline)
[22] = 8.3 µM, library screen: screen3, EWS-FLI1 expression: low (doxycycline-induced shRNA knockdown)
[23] = 25 µM, library screen: screen3, EWS-FLI1 expression: high (no doxycycline)
[24] = 25 µM, library screen: screen3, EWS-FLI1 expression: low (doxycycline-induced shRNA knockdown)
[25] = 0.025 µM, library screen: screen1, EWS-FLI1 expression: high (no doxycycline)
[26] = 0.025 µM, library screen: screen1, EWS-FLI1 expression: low (doxycycline-induced shRNA knockdown)
[27] = 25 µM, library screen: screen1, EWS-FLI1 expression: high (no doxycycline)
[28] = 25 µM, library screen: screen1, EWS-FLI1 expression: low (doxycycline-induced shRNA knockdown)

Measured: cell viability (log2)

CC(C)(C)[C@]1(O)CCN2CC3c4ccccc4CCc4cccc(c43)[C@@H]2C1 (some centres undefined)
inactive: [1] 0.166 | [2] 0.165 | [3] 0.11 | [4] 0.076

CC12CCC3c4ccc(OCc5ccccc5)cc4CCC3C1C[C@@H](O)[C@@H]2O (some centres undefined)
inactive: [5] 0.0858 | [6] 0.0634 | [7] 0.147 | [8] 0.17

COc1cc(NC(C)CCCN)c2ncccc2c1 (centres undefined)
inactive: [9] 0.0561 | [10] -0.00137 | [5] 0.054 | [6] 0.199 | [1] 0.0891 | [2] 0.0483 | [7] 0.127 | [8] 0.305 | [3] 0.104 | [4] -0.00544 | [12] -0.0311
active: [11] -0.632

CCCCC1=NC2(CCCC2)C(=O)N1Cc1ccc(-c2ccccc2-c2nn[nH]n2)cc1
inactive: [13] 0.107 | [14] 0.0606 | [5] 0.058 | [6] 0.0291 | [15] -0.0112 | [16] 0.0296 | [17] 0.00566 | [18] 0.0237 | [7] 0.0857 | [8] 0.072 | [19] 0.0909 | [20] 0.0243 | [21] 0.0907 | [22] 0.057 | [23] 0.0719 | [24] 0.134

CC(C)[C@@H]1CC[C@@H](C)CC1=O
inactive: [5] 0.057 | [6] 0.0478 | [7] 0.148 | [8] 0.0792

CN1CCCC(n2nc(Cc3ccc(Cl)cc3)c3ccccc3c2=O)CC1 (centres undefined)
inactive: [13] 0.00451 | [14] 0.0233 | [15] 0.0154 | [16] 0.0686 | [17] 0.0285 | [18] 0.0485 | [19] 0.0385 | [20] 0.0809 | [21] 0.0197 | [22] 0.0247 | [23] -0.00429 | [24] -0.0202

O=C(c1cc(Cc2n[nH]c(=O)c3ccccc23)ccc1F)N1CCN(C(=O)C2CC2)CC1
active: [23] -0.244 | [24] -0.143
inactive: [13] -0.00614 | [14] 0.0146 | [15] -0.0732 | [16] -0.0144 | [17] 0.00937 | [18] 0.0508 | [19] -0.137 | [20] 0.0104 | [21] -0.158 | [22] -0.00135

CC(=O)[C@H]1CCC2C3CC=C4C[C@@H](OS(=O)(=O)O)CC[C@]4(C)C3CC[C@@]21C (some centres undefined)
inactive: [1] 0.147 | [2] 0.0952 | [3] 0.0185 | [4] -0.0104

COc1ccc(-c2coc3c(OC)c(OC)cc(OC)c3c2=O)cc1
inactive: [5] 0.0837 | [6] 0.0693 | [7] 0.102 | [8] 0.078

CCOc1ccccc1N1C(=O)c2cccc3cccc(c23)C1=O
inactive: [5] 0.0619 | [6] 0.0408 | [7] 0.058 | [8] 0.0712

CC(C)(C)n1nc(-c2ccc(Cl)cc2)c2c(N)ncnc21
active: [7] -0.388 | [27] -0.453
inactive: [25] 0.227 | [26] -0.0277 | [5] 0.174 | [6] 0.0475 | [8] 0.0249 | [28] -0.00123

CCc1nc(N)nc(N)c1-c1ccc(Cl)cc1
inactive: [9] 0.129 | [10] 0.0541 | [13] 0.0417 | [14] 0.0477 | [5] 0.0408 | [6] 0.123 | [1] 0.112 | [2] 0.0163 | [15] 0.0837 | [16] 0.135 | [17] 0.0823 | [18] 0.107 | [7] 0.0817 | [8] 0.0354 | [3] 0.122 | [4] 0.129 | [19] 0.0808 | [20] 0.046 | [21] 0.0995 | [22] 0.0615 | [11] 0.0523 | [12] -0.0463 | [23] 0.153 | [24] 0.146

Cc1ccc(-c2nn(C(C)(C)C)c3ncnc(N)c23)cc1
inactive: [25] 0.00835 | [26] -0.00557 | [5] 0.0184 | [6] 0.0452 | [7] -0.0765 | [8] 0.104 | [28] -0.07
active: [27] -0.108

C=CC(=O)N1CCC[C@@H](n2nc(-c3ccc(Oc4ccccc4)cc3)c3c(N)ncnc32)C1
inactive: [13] -0.0901 | [14] 0.0229 | [15] -0.0466 | [16] 0.0297 | [17] 0.021 | [18] 0.0235 | [19] -0.0315 | [20] 0.0823 | [21] -0.0558 | [22] 0.16 | [23] -0.158 | [24] 0.0664

CC(=O)Oc1cc2c(c(C)c1OC(C)=O)CC=C1[C@@]2(C)CC[C@@]2(C)[C@@H]3C[C@](C)(C(=O)O)CC[C@]3(C)CC[C@]12C
inactive: [5] 0.0258 | [6] 0.000386 | [7] 0.0381 | [8] 0.209

CCN1CCN(CC(O)COc2cc(C)c(Cl)c(C)c2)CC1 (centres undefined)
inactive: [5] 0.082 | [6] 0.0372 | [7] 0.096 | [8] 0.29

CCCCCCCCCC(=O)N[C@@H](Cc1c[nH]c2ccccc12)C(=O)N[C@@H](CC(N)=O)C(=O)N[C@@H](CC(=O)O)C(=O)NC1C(=O)NCC(=O)N[C@@H](CCCN)C(=O)N[C@@H](CC(=O)O)C(=O)N[C@H](C)C(=O)N[C@@H](CC(=O)O)C(=O)NCC(=O)N[C@H](CO)C(=O)N[C@@H](C(C)CC(=O)O)C(=O)N[C@@H](CC(=O)c2ccccc2N)C(=O)OC1C (some centres undefined)
inactive: [13] -0.000338 | [14] -0.000608 | [15] 0.0186 | [16] 0.0343 | [17] 0.103 | [18] 0.0444 | [19] 0.0611 | [20] 0.0124 | [21] 0.0568 | [22] 0.116 | [23] -0.0118 | [24] -0.0633

COc1cc(OC)cc(C(CNc2ncnc3c2ncn3C2O[C@H](CO)[C@@H](O)[C@H]2O)c2ccccc2C)c1 (some centres undefined)
inactive: [1] 0.151 | [2] 0.0311 | [3] 0.147 | [4] 0.121

C#CCCCCCCCCCCC[C@@H](O)C[C@@H](O)COC(C)=O
inactive: [5] 0.145 | [6] 0.0417 | [7] 0.08 | [8] 0.0325

COc1ccc(CN2CCN(Cc3ccccc3C(F)(F)F)CC2)c(OC)c1OC
inactive: [5] -0.00682 | [6] 0.0327 | [7] 0.087 | [8] 0.144

CC=C(C)C(=O)OC1Cc2c(ccc3ccc(=O)oc23)OC1(C)C (centres undefined)
inactive: [5] 0.052 | [6] 0.0529 | [7] 0.186 | [8] 0.0456

CCCCCCCCCCCCCCCCCCOCC(O)CO (centres undefined)
inactive: [5] 0.0496 | [6] 0.117 | [7] 0.142 | [8] 0.0249

COc1ccc2c(c1)OC[C@@H](Cc1ccc(OC)c(OC)c1)C2=O
inactive: [5] -0.018 | [6] 0.0264 | [7] 0.11 | [8] 0.0741

COc1ccc2c(c1)OC[C@@H](Cc1ccc(OC)c(OC)c1)[C@@H]2O
inactive: [5] 0.137 | [6] -0.0181 | [7] 0.209 | [8] 0.0843

COc1ccc2c(c1)OCC(Cc1ccc(OC)c(OC(C)=O)c1)C2=O (centres undefined)
inactive: [5] 0.0793 | [6] -0.0163 | [8] -0.0188
active: [7] -0.246

Oc1cc(O)c2c(c1)O[C@H](c1cc(O)c(O)c(O)c1)[C@H](O)[C@H]2c1c(O)cc(O)c2c1O[C@H](c1cc(O)c(O)c(O)c1)[C@H](O)[C@H]2c1c(O)cc(O)c2c1O[C@H](c1cc(O)c(O)c(O)c1)[C@H](O)C2
inactive: [5] -0.0224 | [6] 0.066 | [7] 0.107 | [8] 0.0716

OC[C@H]1O[C@@H](O[C@H]2[C@H](O)[C@@H](O)C(O)O[C@@H]2CO)[C@H](O)[C@@H](O)[C@@H]1O (some centres undefined)
inactive: [5] -0.0294 | [6] 0.0659 | [7] 0.116 | [8] 0.0995

C[C@H](Cn1cnc2c(N)ncnc21)OCP(=O)(O)O
inactive: [13] 0.0857 | [14] 0.09 | [1] 0.128 | [2] 0.113 | [15] 0.00908 | [16] 0.0155 | [17] 0.0338 | [18] 0.0939 | [3] 0.189 | [4] 0.0365 | [19] 0.0533 | [20] 0.0269 | [21] -0.0007 | [22] 0.0852 | [23] 0.0436 | [24] 0.126

Nc1ncnc2c1ncn2[C@@H]1O[C@H](COP(=O)(O)O)[C@@H](O)[C@H]1O
inactive: [5] 0.101 | [6] -0.0633 | [7] 0.171 | [8] 0.117

CC(C)(C)C(=O)OCOP(=O)(COCCn1cnc2c(N)ncnc21)OCOC(=O)C(C)(C)C
active: [19] -0.371 | [21] -0.686 | [23] -1.44 | [24] -0.304
inactive: [13] -0.0455 | [14] 0.0657 | [15] -0.0326 | [16] 0.0345 | [17] -0.105 | [18] -0.0287 | [20] -0.0209 | [22] -0.0516

CC1CCC(O)C/C1=C/C=C1\CCCC2(C)C1CCC2C(C)/C=C/C(C)C(C)C (centres undefined)
inactive: [5] 0.0469 | [6] 0.0169 | [7] 0.0774 | [8] 0.0401
